Test results from ChEMBL document CHEMBL3988442, “University of Dundee, Small-Polar-MMV Screening Library” (2021).
About 300 (0.45%) of roughly 67,000 compounds showed an effect of 50% or more. This is one part of a sample in which strong results are shown more often than they occur.

target: Polyketide synthase Pks13 (Mycobacterium tuberculosis (strain ATCC 25618 / H37Rv)) (UniProt I6X8D2); assay: Mycobacterium tuberculosis Polyketide synthase 13 Thioesterase (PKS13); format: functional; parameters: scale not given: in the data most compounds retested in dose-response had high values; conditions: 30 µM
Sequence (I6X8D2 whole entry): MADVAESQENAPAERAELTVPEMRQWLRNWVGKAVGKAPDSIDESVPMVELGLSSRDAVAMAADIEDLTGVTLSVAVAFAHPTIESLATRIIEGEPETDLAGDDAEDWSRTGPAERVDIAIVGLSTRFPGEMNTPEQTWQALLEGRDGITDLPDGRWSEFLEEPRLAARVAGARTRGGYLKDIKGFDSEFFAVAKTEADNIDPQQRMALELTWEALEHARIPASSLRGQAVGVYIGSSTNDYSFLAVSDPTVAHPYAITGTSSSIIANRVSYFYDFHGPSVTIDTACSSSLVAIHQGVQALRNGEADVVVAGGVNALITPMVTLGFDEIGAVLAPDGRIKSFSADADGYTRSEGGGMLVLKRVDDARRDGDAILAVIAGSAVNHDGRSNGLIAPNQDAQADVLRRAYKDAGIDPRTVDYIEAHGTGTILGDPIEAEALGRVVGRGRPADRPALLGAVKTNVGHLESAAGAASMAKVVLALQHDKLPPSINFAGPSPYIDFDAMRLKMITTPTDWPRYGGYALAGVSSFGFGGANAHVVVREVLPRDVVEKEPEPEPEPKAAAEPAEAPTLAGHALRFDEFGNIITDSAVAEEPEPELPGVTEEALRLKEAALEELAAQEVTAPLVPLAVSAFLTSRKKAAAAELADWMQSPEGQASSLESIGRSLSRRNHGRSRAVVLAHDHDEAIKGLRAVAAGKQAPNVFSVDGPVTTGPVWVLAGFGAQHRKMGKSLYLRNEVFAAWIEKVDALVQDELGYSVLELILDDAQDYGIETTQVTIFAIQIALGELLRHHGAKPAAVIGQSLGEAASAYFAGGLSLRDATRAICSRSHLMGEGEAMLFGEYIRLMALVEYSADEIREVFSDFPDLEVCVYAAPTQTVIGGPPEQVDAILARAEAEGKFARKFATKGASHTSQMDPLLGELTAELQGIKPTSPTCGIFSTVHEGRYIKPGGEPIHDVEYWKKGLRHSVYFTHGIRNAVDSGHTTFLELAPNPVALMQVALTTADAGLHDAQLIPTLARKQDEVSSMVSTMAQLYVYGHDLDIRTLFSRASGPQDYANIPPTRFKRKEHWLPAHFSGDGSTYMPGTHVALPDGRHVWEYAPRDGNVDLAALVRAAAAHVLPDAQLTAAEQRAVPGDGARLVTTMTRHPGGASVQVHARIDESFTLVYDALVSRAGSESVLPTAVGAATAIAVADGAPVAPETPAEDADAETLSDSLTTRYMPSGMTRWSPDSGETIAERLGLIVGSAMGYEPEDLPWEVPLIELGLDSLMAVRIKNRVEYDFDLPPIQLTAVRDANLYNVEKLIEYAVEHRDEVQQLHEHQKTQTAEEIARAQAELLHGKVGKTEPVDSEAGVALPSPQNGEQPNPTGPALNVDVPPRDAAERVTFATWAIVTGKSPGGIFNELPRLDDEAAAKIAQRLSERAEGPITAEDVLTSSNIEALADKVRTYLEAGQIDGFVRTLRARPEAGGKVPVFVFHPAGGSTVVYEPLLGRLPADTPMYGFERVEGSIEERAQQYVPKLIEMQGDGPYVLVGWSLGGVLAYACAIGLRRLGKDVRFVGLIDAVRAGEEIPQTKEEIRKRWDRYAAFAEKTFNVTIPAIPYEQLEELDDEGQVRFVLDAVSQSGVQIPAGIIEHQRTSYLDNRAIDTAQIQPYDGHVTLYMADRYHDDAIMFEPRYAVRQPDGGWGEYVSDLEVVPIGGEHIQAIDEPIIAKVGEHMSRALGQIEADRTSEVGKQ

Row | Compound | Percent Effect [%]
1 | O=C(N[C@@H]1CN(Cc2ccccn2)[C@@H]2COC[C@@H]21)C1CCC1 | -11.8
2 | Cc1nc(CNC(=O)N2CCN(c3ccc(Cl)cn3)CC2)sc1C | 50.8
3 | Cc1ccc(N2CC[C@H]3OCC[C@@]3(C(=O)NCC3CC3)C2)nn1 | -16.8
4 | Cc1nnc([C@H]2CC[C@@H]3[C@@H](CCN3Cc3c(C)noc3C)O2)o1 | -7.83
5 | Cc1cc(N2CCCC2c2cncc(N(C)C)n2)ncn1 (configuration not stated) | -0.232
6 | Cn1nc(C2CCNC2)c2c(C(=O)NCC(F)(F)F)cc(C3CC3)nc21 (configuration not stated) | -7.7
7 | Cc1ccc(C(=O)N2CC[C@H]3[C@@H]2CCC(=O)N3c2cccnc2)o1 | -561
8 | CC(C)NC(=O)[C@@H]1CN(C(=O)C2CC2)C[C@]12Cc1ccccc1C(=O)N2 | 52.6
9 | COc1cccc(-c2cc(NCCN(C)C)nc3[nH]ccc23)n1 | 7.82
10 | COCCN1C[C@H]2CN(Cc3cccc(OC(F)(F)F)c3)CCN2C1=O | -30.8
11 | c1ccc(CCCN2CC[C@H](c3nnc(-c4cccnc4)o3)C2)cc1 | -20
12 | CCc1ccc(CN2CCN(Cc3ncc[nH]3)[C@H]3CS(=O)(=O)C[C@H]32)nc1 | -7.95
13 | Cc1cn2c(=O)c(-c3ccnc(N4CCC[C@@H]4CO)n3)cnc2s1 | 72.5
14 | Cc1noc(C)c1CN1C(=O)[C@H]2CC[C@@H]1CN(Cc1cscn1)C2 | 7.07
15 | Cc1nn(C)c(C)c1-c1cc(-c2cc(CC(=O)O)cs2)nc(N)c1C#N | 47.9
16 | Cn1cc(NC(=O)c2cc[nH]n2)cc(Cl)c1=O | 70.5
17 | Cc1c(C(=O)N2CCOCC2)nnn1-c1ccc2ncccc2c1 | 67.3
18 | O=C(c1cnco1)N1C[C@@H]2CC[C@H](Oc3ccccc3F)[C@@H]2C1 | 6.58
19 | CC1(C)Cc2ccccc2-c2nc(NCCCO)[nH]c(=O)c21 | 62.7
20 | Cc1nc(-c2ccc(Cl)s2)sc1C(=O)NC(C)(C)C(N)=O | 59.7
21 | O=C(NC1CCC1)[C@H]1C[C@@H]2CN(S(=O)(=O)c3ccccc3)C[C@H]1O2 | -31.3
22 | Cc1ccc(N2CC[C@H]3C[C@H](C(=O)NCc4ccco4)O[C@@H]3C2)cc1 | -20.4

Row | Compound | Percent Effect [%]
23 | CC(C)c1cc(C(F)(F)F)n2nc(CCC(=O)O)nc2n1 | 5.23
24 | CC(C(=O)NCCOc1ccc2c(c1)OCO2)n1cncn1 (configuration not stated) | -36.9
25 | Cc1noc([C@]23COC[C@H]2CN(S(=O)(=O)C2CC2)C3)n1 | -31.1
26 | O=C(c1cn2ccsc2n1)N1CCN(CC2CC2)[C@@H]2CS(=O)(=O)C[C@@H]21 | -4.84
27 | Cc1cc(CNC(=O)[C@H]2CCCCN2C(=O)OC(C)(C)C)on1 | -8.92
28 | Cn1cc(N2C(=O)CC[C@@H]3[C@H]2CCN3Cc2cccc(C#N)c2)cn1 | -11.3
29 | CNCCNc1ccc(-c2nc(-c3cccc(OC)c3OC)no2)cn1 | -36.1
30 | Cc1occc1C(=O)N1C[C@@H]2CCCO[C@@H]2[C@H](NC(=O)CC2CC2)C1 | -0.923
31 | CC(C1CC1)N(C)C(=O)c1cnc(-c2ccc3c(c2)OCO3)s1 (configuration not stated) | -13
32 | O=C(Cc1ccccn1)N1CCC2(CC1)[C@H](O)C[C@@H]2O | 7.55
33 | Cc1cnc(N2C[C@@H]3CCN(CC4CC4)C(=O)[C@H]3C2)nc1 | -1.64
34 | O=C(N[C@H]1CN[C@H]2CCCO[C@H]21)c1ccno1 | -17
35 | CC(C)Cc1nc(CN2CCc3onc(-c4cccc(F)c4)c3C2)no1 | 3.75
36 | CN(C)CC(=O)N1Cc2nc(C(=O)NCc3ccncc3)oc2C1 | -7.86
37 | Cc1cc(C)cc(CN2C[C@@H]3OCCN(S(=O)(=O)N(C)C)[C@@H]3C2)c1 | -14.4
38 | CC(C)(C)CCNc1nccc(-c2c[nH][nH]c2=O)n1 | 22.8
39 | CCC(=O)N1CCCCC[C@@H]2[C@@H]1[C@H](c1cccc(F)c1)CN2C | -27
40 | CC(C)N1CCCC(C(=O)N2CCN(c3nsc4ccccc34)CC2)C1 (configuration not stated) | -2.9
41 | O=C(CSCC1CC1)N1C[C@@H]2CC[C@H](C1)N(Cc1ccccn1)C2=O | -35
42 | CNC(=O)c1cnc(/C=C/c2cc(OC)cc(OC)c2)s1 | 54.2
43 | CC(C)N1[C@H](Cn2cncn2)C[C@@H]2CN(Cc3cccs3)CC[C@@H]21 | 2.62
44 | CCCNCc1cc2c(C)cc(C)cc2n2c(=O)n(C)nc12 | 33.4

Row | Compound | Percent Effect [%]
45 | CC(=O)N1CCCN(C(=O)NCc2ccc(-c3ccn[nH]3)cc2)CC1 | -4.03
46 | O=C1CO[C@H]2CN(Cc3ccccc3Br)C[C@@H]2N1 | 5.27
47 | Cc1c(C(=O)N2CCS(=O)(=O)CC2)nnn1-c1ccc2ncccc2c1 | -29.1
48 | CC(C)c1nc(CN(C)C2CCN(CCNS(C)(=O)=O)C2)no1 (configuration not stated) | 93.5
49 | Cc1ccc(-c2ncc(C(=O)NCCNc3ncccn3)s2)c(C)c1 | 70.6
50 | CCc1ccc(NC(=O)N2C[C@H]3C[C@H](C(=O)N4CCCC4)[C@@H](C2)O3)cc1 | -33.7
51 | Cc1cnc2c(C(=O)N3CCCC(OCc4ccccn4)C3)cnn2c1 (configuration not stated) | 81.5
52 | O=C(Cn1ccc2cc(Br)ccc21)NC[C@@H]1CCCN2CCCC[C@H]12 | -5.46
53 | Cc1cc(CN2C[C@H]3CCC[C@@]3(COCC3CCOCC3)C2)no1 | -40.7
54 | c1ccc(-c2cc(CN3C[C@@H]4CC[C@H](C3)N(CC3CCC3)C4)on2)cc1 | -48.3
55 | CC1(NC(=O)Cc2csc(NC(=O)c3ccccc3)n2)CCS(=O)(=O)C1 (configuration not stated) | 51.1
56 | Cc1nc(CN2C(=O)CC[C@@H]3[C@H]2CCN3C(=O)C2CCOCC2)cs1 | -22.6
57 | Cn1cnc(-c2nc(C(=O)NCCN3CCCC3)c3ccccn23)c1 | 18.6
58 | Cn1cncc1-c1nnc([C@H]2CCN(Cc3cccnc3)C2)o1 | -26
59 | COc1cc2nc(NCc3ccc(C)nc3)nc(N)c2cc1OC | -17.5
60 | CCCn1ncc(CN2C[C@@H]3CCCN3C[C@@H]2Cc2ccccc2)c1C | 21.5
61 | CCc1ccc(S(=O)(=O)NCC2CCN(c3cnccn3)CC2)s1 | 56.2
62 | O=c1c(-c2ccnc(N3CCC[C@H]3CO)n2)cnc2sccn12 | 47.6
63 | COC(=O)CNC(=O)c1nc(-c2ccccc2OC)c2cnccn12 | 118
64 | O=C(C1CC1)N1C[C@H]2CCCN(S(=O)(=O)c3cccc(F)c3)[C@H]2C1 | -2.59
65 | O=C(COCc1ccccc1Cl)N1CCN(c2cnccn2)CC1 | 25.8
66 | Cc1ccc(CN2CC[C@H]3O[C@@H](C(=O)N4CCCO4)CC[C@H]32)s1 | -20.3

Row | Compound | Percent Effect [%]
67 | CCOC(=O)[C@]12CCCN(Cc3nccs3)C[C@H]1CN(CC(C)C)C2 | -5.86
68 | Cc1ccc(C)c(-n2ncc(C(=O)NCC3COC(C)(C)O3)c2N)c1 (configuration not stated) | 66.6
69 | Cc1cnn(CCNCC(=O)NCCOc2ccccc2)c1 | -11.4
70 | CNc1cncc(C2CCCN2C(=O)Cn2c(=O)oc3ccccc32)n1 (configuration not stated) | 130
71 | Cc1ccc(NC(C)(C)c2nnnn2-c2ccc(Cl)cc2)c(C)c1 | 43.2
72 | CSCc1ccc(N2CCC(C(O)Cc3ccccc3)CC2)nc1 (configuration not stated) | 101
73 | O=C(c1cc2cc(F)ccc2[nH]1)N1CCC(Nc2cccnn2)CC1 | -12.9
74 | CN(C)c1ncc2c(n1)C1(CCN(Cc3cccnc3)C1)COC2 (configuration not stated) | -30.2
75 | C[C@@H]1C[C@@H]2CCN(Cc3nccs3)C[C@H]2O1 | -25.2
76 | COc1cc(N2C[C@@H]3CC[C@H](C2)N(CC2CCC2)C3=O)ncn1 | -4.75
77 | CC1(C)OCC(CNC(=O)c2cnn(-c3ccc(Cl)cc3)c2N)O1 (configuration not stated) | -15.3
78 | CCC1=N[C@@]2(CC[C@@H]3CN(C(=O)Nc4ccccc4)C[C@@H]32)C(=O)N1C | 7.9
79 | O=C(c1cccnc1)N1CCN2C(=O)N(Cc3ccc(F)cc3)C[C@H]2C1 | 2.86
80 | CC(CN1CCCC1=O)NC(=O)c1ccc(-c2ccco2)[nH]c1=O (configuration not stated) | 73
81 | Cc1ncc(CNCC(C)O)c2cc(C(=O)c3ccc(Br)cc3)oc12 (configuration not stated) | 53.8
82 | CC1(NC(=O)Cc2csc(C(C)(C)C)n2)CCS(=O)(=O)C1 (configuration not stated) | -0.313
83 | Cn1cnc(S(=O)(=O)N2CCO[C@H]3[C@H](OCC4CC4)CC[C@@H]32)c1 | -28.3
84 | COc1ncccc1C(=O)N1CC[C@H]2C[C@@H](C)O[C@@H]2C1 | -30.1
85 | Cc1cccc(CN2CCN(C(=O)N(C)C)[C@@H]3CS(=O)(=O)C[C@@H]32)n1 | -6.96
86 | CCS(=O)(=O)N1C[C@H](c2nc(C)no2)C[C@H]2OCC[C@H]21 | 5.36
87 | c1cnc(NC[C@H]2OC[C@@H]3CCN(Cc4cccnc4)C[C@@H]32)nc1 | -692
88 | COCCN1CCc2cc(C(=O)N(C)C)c(NC(C)C)nc2CC1 | -2.98

Row | Compound | Percent Effect [%]
89 | O=C1CO[C@H]2CN(C3CCOCC3)C[C@H]2N1Cc1ccncc1 | -35.6
90 | N#Cc1c(N2CCN(CC3CCOC3)CC2)nc2ccccn12 (configuration not stated) | 5.84
91 | CN1C(=O)C[C@@H]2[C@@H]1CCN2S(=O)(=O)Cc1ccccc1 | -11.3
92 | CC(C)(C)C(=O)N1CCC(n2nc(-c3ccco3)ccc2=O)CC1 | 125
93 | Cc1ccc(CN2CC[C@@]3(O)CCN(S(=O)(=O)N(C)C)C[C@H]3C2)cc1C | -28.6
94 | c1coc(CN2C[C@@H]3CCCO[C@@H]3[C@H](N3CCCC3)C2)c1 | -16.1
95 | O=c1ccc2c(n1CC1CCOCC1)CCN(Cc1ccoc1)CC2 | 52.6
96 | N#Cc1ccc(C(=O)O)nc1/C=C/c1cccc(Br)c1 | -10.3
97 | O=C1C[C@H]2[C@H](CCN2C(=O)c2cc[nH]n2)N1Cc1cccnc1 | -24.8
98 | CCOc1ccc2nc(CN3CCOC(CN)C3)ccc2c1 (configuration not stated) | 70.3
99 | O=C(Nc1ccccc1)N1C[C@H]2C[C@H](C(=O)N3CCCC3)[C@@H](C1)O2 | -39.5
100 | O=C1O[C@@H]2CN(Cc3cccc(O)c3)C[C@@H]2N1CCCN1CCOCC1 | -3.82
101 | Cc1oncc1C(=O)N1CC[C@@H]2[C@@H]1CC(=O)N2Cc1cccnc1 | 10.2
102 | Cc1cnn(CC2CN(Cc3nnc(C4CC4)o3)CCO2)c1 (configuration not stated) | -7.17
103 | O=C(c1cnccn1)N1CCN2C[C@H](OCc3ccccn3)C[C@H]2C1 | -10.5
104 | CN(C)C(=O)C1CCN(c2cncc(-n3cccn3)n2)CC1 | 9.49
105 | O=C1N(C2CCCCC2)C[C@H]2CN(C3CCC3)CCN12 | 5.32
106 | Cn1ccc(C(=O)NCc2ccc(CN3CCCCC3)cc2)cc1=O | 4.22
107 | Cc1n[nH]c(SCC(=O)N2C[C@H]3CC[C@@H]2CN(c2ncccn2)C3)n1 | 53.5
